Source: PubChem BioAssay (NCATS)
“And” between values parts separate entries of the source, which are not always exact repeats. Equal entries are not always repeated. Results filed as inconclusive are left out. A number with no mark means an inactive call. The source made the active and inactive calls. The call rests on the fitted dose curve; in most records, active means well fitted inhibition curve with a large enough effect; inconclusive means small, poorly fitted or top-dose-only effect; inactive means flat fitted curve, though single readings scatter.

System: KB-3-1
Test: Cytotoxic Profiling of Annotated Libraries Using Quantitative High-Throughput Screening (AID 1296008); further: nearly all actives have a fitted effect of over 60% in size
Conditions: Five cell lines viability, CellTiter-Glo ATP luminescence, 48-72 h; max response: active compounds read low
In short: (§1)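 Compounds were pin-transferred onto cells and incubated 48 or 72 hr at 37 degree Celsius, 95% humidity. CellTiter-Glo was added, plates sat 10 min at room temperature, then ATP-coupled luminescence was imaged as the viability read-out.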
On the % scale 0 is the no-effect control and ±100 the full control effect; potency means the concentration at half of the fitted maximal effect.

Row | SMILES | Potency | outcome | max response
1 | C[CH2][Hg][S]c1ccccc1C(=O)O | 7.31 µM (active) |  | 
2 | CN1C(=O)N(c2ccc(C#N)c(C(F)(F)F)c2)C(=O)[C@]1(CO)c1ccccc1 |  | inactive | 
3 | CN(C)[C@H](Cc1ccccc1)c1ccccc1 |  |  | 1.61%
4 | C=C1[C@@H]2CC[C@@]3(C)[C@H](c4ccoc4)OC(=O)C[C@]13O[C@H]1CC(=O)C(C)(C)[C@H](C(OC(C)=O)C(=O)OC)[C@]12C (stereo not given in full) |  |  | -6.59%
5 | CCC(=O)O[C@]1(c2ccccc2)CCN(C)C[C@H]1C |  |  | -2.12%
6 | C[C@@H]1C(=O)O[C@H]2[C@H](O)[C@@]34[C@@H]5OC(=O)[C@@]3(O[C@@H]3OC(=O)[C@@H](O)[C@@]34[C@H](C(C)(C)C)[C@H]5O)[C@@]12O |  | inactive | 
7 | COC(=O)C1(C)CCC(O)C2(C)c3c(O)cc(C(C)C)cc3C(O)C(OC(C)=O)C12 (stereo not given) |  | inactive | 
8 | CC(C)CCC(=O)O[C@H]1CC[C@H]2[C@@H]3CCC4=CC(=O)CC[C@]4(C)[C@H]3CC[C@]12C |  |  | 19.3%
9 | C#CCN1CC(=O)N(COC(=O)C2C(C=C(C)C)C2(C)C)C1=O (stereo not given) |  |  | -3.38%
10 | C[N+]1([O-])[C@@H]2CC(OC(=O)[C@H](CO)c3ccccc3)C[C@H]1[C@@H]1O[C@@H]12 (stereo not given in full) |  |  | -17% and 5.47%
11 | CCCCCc1cc(O)c2c(c1)OC(C)(C)[C@@H]1CCC(C)=C[C@@H]21 |  |  | -12.3%
12 | C1=C2CCCN[C@H]2[C@@H]2C[C@H]1[C@H]1CCCCN1C2 |  | inactive | 
13 | ClC1=C(Cl)[C@]2(Cl)[C@@H]3[C@H]4C[C@H]([C@@H]5O[C@H]45)[C@@H]3[C@@]1(Cl)C2(Cl)Cl |  |  | -3.16%
14 | CN[C@H]1C[C@@H](N)[C@H](O)[C@@H](O[C@@H]2O[C@H](CO)[C@H](O)[C@@H]3OC4(O[C@H]23)O[C@H](C(N)CO)[C@H](O)[C@H](O)[C@H]4O)[C@@H]1O (stereo not given in full) |  |  | -7% and 5.21%
15 | C=C[C@H]1CN2CC[C@H]1C[C@@H]2[C@@H](O)c1ccnc2ccccc12 |  |  | 5.41% and -18.8%
16 | CNc1ccc(C(=O)CC(O)CCC(C)C2OC(=O)CC(O)CC(=O)CC(O)CC(O)CC(O)CC(O)CC3(O)CC(O)C(C(=O)OC)C(CC(O[C@@H]4O[C@H](C)[C@@H](O)[C@H](N)[C@@H]4O)/C=C/C=C/C=C/C=C/C=C/C=C/C=C/C2C)O3)cc1 (stereo not given in full) |  |  | -0.469%
17 | CC(=O)[C@H]1CC[C@H]2[C@@H]3CC[C@@H]4C[C@H](O)CC[C@]4(C)[C@H]3CC[C@]12C |  |  | 4.77%
18 | OCCCCC#Cc1cncc(OC[C@@H]2CCN2)c1 |  |  | -3.78%
19 | COC(=O)N1CCN(C(=O)Cc2ccc(Cl)c(Cl)c2)[C@@H](CN2CCCC2)C1 |  |  | -3.66%
20 | CCc1[nH]c2ccc(OC)cc2c1CCN(C)C |  |  | -6.67%
21 | Cc1cccc(C(C)c2cnc[nH]2)c1C (stereo not given) |  |  | 8.09%
22 | CC1(C)S[C@@H]2[C@H](N)C(=O)N2[C@H]1C(=O)O |  |  | -11.7%
23 | CCOC(=O)/C=C(C)/C=C/C[C@@H](C)CCCC(C)C |  |  | 3.85%
24 | COc1cc(C)[nH]c(=O)c1CNC(=O)c1c(C)n([C@H](C)C2CCOCC2)c2ccccc12 |  | inactive | 
25 | CC(=O)OCC(=O)[C@H]1CC[C@H]2[C@@H]3CC[C@H]4C[C@H](O)CC[C@]4(C)[C@H]3C(=O)C[C@]12C |  |  | 2.82%
26 | C[N+]1([O-])[C@@H]2CC[C@H]1CC(OC(=O)C(CO)c1ccccc1)C2 (stereo not given in full) |  |  | -12.1% and -9.46%

System: NIH3T3
Test: as above
Conditions: Five cell lines viability, CellTiter-Glo ATP luminescence, 48-72 h; max response: active compounds read low
In short: as §1

Row | SMILES | outcome | max response
27 | CN1C(=O)N(c2ccc(C#N)c(C(F)(F)F)c2)C(=O)[C@]1(CO)c1ccccc1 | inactive | 
28 | C=C1[C@@H]2CC[C@@]3(C)[C@H](c4ccoc4)OC(=O)C[C@]13O[C@H]1CC(=O)C(C)(C)[C@H](C(OC(C)=O)C(=O)OC)[C@]12C (stereo not given in full) |  | -2.92%
29 | C[C@@H]1C(=O)O[C@H]2[C@H](O)[C@@]34[C@@H]5OC(=O)[C@@]3(O[C@@H]3OC(=O)[C@@H](O)[C@@]34[C@H](C(C)(C)C)[C@H]5O)[C@@]12O | inactive | 
30 | COC(=O)C1(C)CCC(O)C2(C)c3c(O)cc(C(C)C)cc3C(O)C(OC(C)=O)C12 (stereo not given) |  | 0.503%
31 | CN1C(=O)c2ccccc2NC(=O)C1Cc1ccccc1 (stereo not given) |  | -1.81%
32 | CCC(C)(OC(C)=O)C(=O)O[C@H]1[C@H](OC(C)=O)C[C@@H]2[C@@](C)([C@@H]3C[C@H]4C=CO[C@H]4O3)[C@H](C)C[C@H](OC(C)=O)[C@@]2(COC(C)=O)[C@@]12CO2 (stereo not given in full) | inactive | 
33 | CCN1C[C@]2(COC(=O)c3ccccc3N3C(=O)C[C@H](C)C3=O)CC[C@H](OC)[C@@]34[C@@H]5C[C@H]6[C@H](OC)[C@@H]5[C@](O)(C[C@@H]6OC)[C@](O)([C@@H](OC)[C@H]23)[C@@H]14 | inactive | 
34 | CO[C@H]1[C@H](O)[C@H](O[C@H]2CC[C@]3(C)C4CC[C@]5(C)[C@H](C6=CC(=O)OC6)CC[C@]5(O)C4CC[C@@H]3C2)O[C@@H](C)[C@@H]1O (stereo not given in full) | inactive | 
35 | N#CC(OC1OC(COC2OC(CO)C(O)C(O)C2O)C(O)C(O)C1O)c1ccccc1 (stereo not given) | inactive | 
36 | COc1cc(C(=O)O[C@H]2[C@@H]3C=CO[C@@H](O[C@@H]4O[C@H](CO)[C@@H](O)[C@H](O)[C@H]4O)[C@@H]3[C@@]3(CO)O[C@@H]23)ccc1O | inactive | 
37 | CC1=C2C[C@H]3[C@@H](CC=C4C[C@@H](O)CC[C@@]43C)[C@@H]2CC[C@]12O[C@@H]1C[C@H](C)CN[C@H]1[C@H]2C | inactive | 
38 | CCC(C)(C#N)O[C@@H]1O[C@H](CO)[C@@H](O)[C@H](O)[C@H]1O (stereo not given in full) | inactive | 
39 | C1=C2CCCN[C@H]2[C@@H]2C[C@H]1[C@H]1CCCCN1C2 | inactive | 
40 | CCCCCCn1c(=O)c(C(=O)Nc2ccc(C(=O)OCCC)cc2)c(O)c2ccccc21 |  | 4.2%
41 | C=C[C@H]1CN2CC[C@H]1C[C@@H]2[C@@H](O)c1ccnc2ccccc12 |  | -3.21%
42 | OCCCCC#Cc1cncc(OC[C@@H]2CCN2)c1 | inactive | 
43 | COC(=O)N1CCN(C(=O)Cc2ccc(Cl)c(Cl)c2)[C@@H](CN2CCCC2)C1 | inactive | 
44 | COC1=CC(=O)O[C@@H](CCc2ccccc2)C1 | inactive | 
45 | CN1[C@H]2C[C@H](OC(=O)[C@H](CO)c3ccccc3)C[C@@H]1[C@@H](O)C2 | inactive | 
46 | CCc1[nH]c2ccc(OC)cc2c1CCN(C)C | inactive | 
47 | COc1cc2c(cc1OC)[C@@]13CCN4CC5=CCO[C@H]6CC(=O)N2[C@H]1[C@H]6[C@H]5C[C@H]43 |  | 1.02%
48 | COC1C(O)C(OC2CCC3(C=O)C(CCC4C3CCC3(C)C(C5=CC(=O)OC5)CCC43O)C2)OC(C)C1OC1OC(CO)C(O)C(O)C1O (stereo not given) | inactive | 
49 | Cc1cccc(NC(=O)N[C@@H]2N=C(c3ccccc3)c3ccccc3N(C)C2=O)c1 | inactive | 
50 | COc1cc(C)[nH]c(=O)c1CNC(=O)c1c(C)n([C@H](C)C2CCOCC2)c2ccccc12 | inactive | 
